Out of some 47,000 compounds screened, about 2,000 (4.3%) were called active. This is one part of a sample in which actives are shown more often than they occur. A number with no mark means an inactive call. Rule as the data show it: active = inhibition above about 30%; inactive = the rest.

This assay deals with Ubiquitin carboxyl-terminal hydrolase 8 (Homo sapiens) (UniProt P40818). The assay is described as follows: inhibitors of human USP8 deubiquitinase (AID 1645853). Particulars: purified USP8, Ub-rhodamine cleavage fluorescence, 30 min; at 20 µM; hits give high values.
Sequence of Ubiquitin carboxyl-terminal hydrolase 8 (Homo sapiens) (P40818 whole entry, looked up): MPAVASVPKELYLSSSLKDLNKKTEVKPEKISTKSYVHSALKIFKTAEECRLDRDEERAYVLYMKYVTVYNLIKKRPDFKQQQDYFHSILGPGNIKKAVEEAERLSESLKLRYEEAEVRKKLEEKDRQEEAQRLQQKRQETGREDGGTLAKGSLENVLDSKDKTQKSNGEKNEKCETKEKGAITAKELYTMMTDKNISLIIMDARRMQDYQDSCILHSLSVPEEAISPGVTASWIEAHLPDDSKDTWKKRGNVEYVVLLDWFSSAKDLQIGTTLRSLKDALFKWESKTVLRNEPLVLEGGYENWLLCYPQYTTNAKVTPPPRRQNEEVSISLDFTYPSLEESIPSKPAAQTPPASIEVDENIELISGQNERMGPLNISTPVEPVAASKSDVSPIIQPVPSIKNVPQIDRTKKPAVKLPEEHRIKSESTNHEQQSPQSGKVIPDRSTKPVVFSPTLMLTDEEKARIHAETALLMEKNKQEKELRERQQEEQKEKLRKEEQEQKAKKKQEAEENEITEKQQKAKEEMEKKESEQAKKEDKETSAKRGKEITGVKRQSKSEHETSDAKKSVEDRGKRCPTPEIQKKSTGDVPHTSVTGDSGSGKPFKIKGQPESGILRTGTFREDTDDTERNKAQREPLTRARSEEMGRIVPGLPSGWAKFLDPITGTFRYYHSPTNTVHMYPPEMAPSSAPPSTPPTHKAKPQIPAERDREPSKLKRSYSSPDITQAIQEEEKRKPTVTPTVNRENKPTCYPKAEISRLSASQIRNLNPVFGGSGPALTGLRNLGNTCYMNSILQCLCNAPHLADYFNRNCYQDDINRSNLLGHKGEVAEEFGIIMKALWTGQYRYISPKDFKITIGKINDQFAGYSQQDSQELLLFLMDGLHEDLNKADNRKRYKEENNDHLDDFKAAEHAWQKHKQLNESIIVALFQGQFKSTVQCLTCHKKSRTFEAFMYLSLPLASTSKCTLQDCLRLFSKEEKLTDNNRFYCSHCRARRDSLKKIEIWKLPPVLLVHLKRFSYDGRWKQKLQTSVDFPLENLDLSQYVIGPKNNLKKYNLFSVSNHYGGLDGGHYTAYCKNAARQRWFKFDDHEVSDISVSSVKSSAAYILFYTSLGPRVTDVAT
As usually defined, the inhibition is the relative decrease from the control value, in per cent. Regarding `Cc1ccc(CC(=O)Nc2nnc(C3CC(=O)N(c4ccc(C)c(C)c4)C3)s2)cc1` (stereo not given), the inhibition was 35.8% (active).

Take `COc1ccccc1CNC(=O)c1ccc(-n2nc(C)c3c2CCCC3=O)cc1`: the inhibition was 1.29%.

`Cc1ccc(Cn2cc(-c3noc(-c4ccccn4)n3)nn2)cc1`: the inhibition was -56.3%.

Consider `CN1C(=O)C(C)(C)COc2ccc(NS(=O)(=O)c3ccccc3Cl)cc21`, for which the inhibition was 0.668%.

With `O=C(CCc1nnc2n(Cc3ccccc3)c(=O)c3ccccc3n12)N1CCN(C(=O)c2ccco2)CC1`, the inhibition is 2.75%.

With `Cn1nnnc1-c1cc(Cl)cc(Cl)c1`, the inhibition is -13.4%.

For `Nc1ccc(C(=O)OCC(=O)NC2CCCc3ccccc32)cc1[N+](=O)[O-]` (stereo not given), the inhibition was 50.4% (active).

With `Nn1c(SCC(=O)Nc2ccccc2F)nnc1-c1n[nH]c2c1CCC2`, the inhibition is 7.87%.

As for `COc1ccc(CN2Cc3ccccc3OC3(CCC(CO)CC3)C2)c(F)c1` (stereo not given), the inhibition is -66.5%.

For the compound `COc1cccc(CNS(=O)(=O)c2cc(-c3cc(C)no3)ccc2OC)c1`, the inhibition was -16.2%.

Regarding `Cc1cccc(NC(=O)Cn2c(C)ccc(NC(=O)Nc3cccc(C)c3)c2=O)c1`, the inhibition was 26.5%.

For `Cc1ccc2cc(CNc3ccccc3)c(=O)n(CC(=O)Nc3ccccc3C)c2c1`, the inhibition is 92.8% (active).

Consider `COc1ccc(CC(=O)Nc2cnc(-c3ccccc3)nc2)cc1`, for which the inhibition was -7.3%.

Turning to `CCc1ccc(S(=O)(=O)NCC(O)COc2ccc(OC)cc2)cc1` (stereo not given), the inhibition is -1.1%.

Regarding `Cc1cccc(CNC(=O)CN2C(=O)C3CCCN3C(=O)c3cccc(C)c32)c1` (stereo not given), the inhibition is 5.77%.

Consider `COc1cccc(-n2c(=O)[nH]c3c(C(N)=O)nc(-c4ccccn4)nc32)c1`, for which the inhibition was -282%.

On to `CCCCc1nc2sc3c(SCC(=O)NCc4ccccc4)ncnc3c2c2c1CCC2`, for which the inhibition is -1.42%.

Regarding `N#Cc1cccc(S(=O)(=O)c2c[nH]c3ccc(Cl)cc3c2=O)c1`, the inhibition is 46.9% (active).

In the case of `COc1cc(NC(=O)CSc2nc3ccncc3[nH]2)cc(OC)c1`, the inhibition was 1.79%.

Turning to `COc1cccc(NC(=O)c2nnn(Cc3nc(-c4cccc(C)c4)oc3C)c2N)c1`, the inhibition was -2.67%.

For the compound `COc1ccc2ncc(S(=O)(=O)c3ccccc3)c(Nc3ccc(F)cc3)c2c1`, the inhibition is 17.2%.

As for `COc1ccc(-c2ccc3nc(N4CCC(C(N)=O)CC4)sc3n2)cc1`, the inhibition was -18.5%.

With `Cc1ccc(Cn2cc(-c3noc(-c4ccc[nH]4)n3)nn2)cc1`, the inhibition is 35.7% (active).

With `CC1CCN(C(=O)c2ncn3c2CN(C)S(=O)(=O)c2ccccc2-3)CC1`, the inhibition is 6.05%.

With `COc1cccc(C2c3[nH]c4ccccc4c3C[C@@H]3C(=O)N(Cc4ccc5c(c4)OCO5)CC(=O)N23)c1` (stereo not given in full), the inhibition was 13.4%.

For the origin of these results see PubChem BioAssay AID1645853 (Buhrlage Lab, Dana-Farber Cancer Institute and Novartis …, 2021).
